DT40 TDP1 CPT: qHTS for Inhibitors of human tyrosyl-DNA phosphodiesterase 1 (TDP1): qHTS in cells in presence of CPT; Potency, µM (titrated, usually from 46.2 µM), for the others: at the highest dose activity change, negative = growth inhibition, hits mostly inhibitors; chicken DT40 Tdp1-/-;hTDP1 cells + 20 nM CPT, ATP luminescence, 48 h; 12% of 420,000 active; AID 686979, 2013; further: potency means the concentration at half of the fitted maximal effect; nearly all actives have a fitted effect of over 55% in size
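Chicken DT40 Tdp1-/- cells complemented with human TDP1, 400 cells/well, exposed to compounds plus 20 nM camptothecin for at least 48 h at 37 C; viability read as ATP content by CellTiter-Glo luminescence.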
TDP1 cell noCPT: qHTS for Inhibitors of human tyrosyl-DNA phosphodiesterase 1 (TDP1): qHTS in cells in absence of CPT. 15% of 420,000 active. DT40 Tdp1-/- hTDP1 cells, no CPT, ATP luminescence, 48 h. Potency, µM (series often up to 46.2 µM), inactives show at the highest dose activity change, negative = growth inhibition, most hits filed as inhibitors; further: potency means the concentration at half of the fitted maximal effect; nearly all actives have a fitted effect of over 55% in size
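DT40 Tdp1-/-;hTDP1 cells, no CPT (DMSO vehicle only), 400 cells/well; compounds pin-transferred; ≥48 hr, 37 °C; CellTiter-Glo 30 min RT dark, luminescence read.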
uPA generation: qHTS for Inhibitors of Cell Surface uPA Generation | AID 540303, 2011 | 0.31% of 330,000 active | cell surface uPA generation assay, qHTS | Potency, µM (doses to about 38.3 µM), for the others: at the highest dose activity change, negative = inhibition, hits mostly inhibitors; active means well fitted inhibition curve with a large enough effect; inconclusive means small, poorly fitted or top-dose-only effect; inactive means no such curve, though single readings can be large or run the other way; tested in mouse RAW 264.7 cells; further: potency means the concentration at half of the fitted maximal effect; nearly all actives have a fitted effect of over 55% in size
HT1080-NT tox: qHTS for induction of synthetic lethality in tumor cells producing 2HG: qHTS for the HT-1080-NT fibrosarcoma cell line; HT-1080-NT fibrosarcoma viability, CellTiter-Glo ATP luminescence, 48 h; Potency, µM (series often up to 46.1 µM), without a hit: at the top dose activity, negative = less viability, hits mostly cytotoxic; 1.6% of 360,000 active; AID 686970, 2013;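 further: NT is the 2HG producing partner of a matched IDH1 knockdown line; potency means the concentration at half of the fitted maximal effect; 0% = DMSO-treated cells and -100% = media-only wells without cells; nearly all actives have a fitted effect of over 55% in size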
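750 cells/well, RPMI + 5% FBS; 2 h settle, compound pin-transfer, 48 h at 37 degrees C. CellTiter-Glo 10 min RT, luminescence. Normalized to DMSO and media-only wells.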
HT1080 IDH1KD tx: qHTS for induction of synthetic lethality in tumor cells producing 2HG: qHTS for the HT-1080-IDH1KD cell line. HT-1080 IDH1 knockdown viability, ATP luminescence, 48 h. Potency, µM (titrated, usually from 46.1 µM), for inactives: top-dose activity, negative = toxicity, actives largely listed as cytotoxic. 2% of 360,000 active. AID 686971, 2013;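 further: potency means the concentration at half of the fitted maximal effect; 0% = DMSO wells and -100% = cell-free medium wells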
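In this qHTS, HT-1080 cells depleted of IDH1 are exposed for 48 h at 37 °C to compound titrations. Toxicity is scored from CellTiter-Glo luminescence, with DMSO as full viability and medium alone as none.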
IL-1B inflam inh: qHTS for Inhibitors of Inflammasome Signaling: IL-1-beta AlphaLISA Primary Screen. activity change, % at 57.5 µM. THP-1 LPS/ATP IL-1B secretion, AlphaLISA, 16 h; active compounds read low. 4.7% of 360,000 active. AID 743279, 2014; in the data active means activity change below about -50%; inconclusive means mostly about -30% to -49%
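THP-1 cells pretreated 1 hr with compounds (up to 57.5 uM final), then stimulated with LPS (250 ng/mL final) plus ATP (1.25 mM final); secreted IL-1B measured by AlphaLISA after 16 hr, decreased signal indicating inhibition.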
* marks the source's active call; other numbers are inactive results; ? = inconclusive; . = no result shown; ! = not active in a repeat. A selection: hits, their analogues and other compounds. The true share with any hit is near 19%. Unless noted, the call rests on the fitted dose curve; in most records, active means well fitted curve in the direction sought with a large enough effect; inconclusive means small, poorly fitted or top-dose-only effect, or another doubt; inactive means no such curve, though single readings can be large; an effect the other way counts as inactive or inconclusive. Unless noted, on the % scale 0 is the no-effect control and ±100 the full control effect.

SMILES	DT40 TDP1 CPT	TDP1 cell noCPT	uPA generation	HT1080-NT tox	HT1080 IDH1KD tx	IL-1B inflam inh
CC1CCCN(c2ccc(C(=O)NCc3ccco3)cc2[N+](=O)[O-])C1 (stereo not given)	2%	?	-14%	13%	-20%	-61*
O=C(Nc1ccc(C(=O)N2CCC(N3CCOCC3)CC2)cc1)c1ccc(Br)o1	-3%	7%	11%	13%	18%	-2
COCCn1c(SCC(=O)NC2CCCCC2)nnc1-c1ccncc1	3%	1%	-4%	8%	15%	5
Cc1cc(NC(=O)COC(=O)c2ccc(S(=O)(=O)N3CCCC3)cc2)no1	10%	20%	-6%	5%	6%	4
CCC(=O)N1CCC1(C)C(=O)Nc1ccc2c(c1)OCO2 (stereo not given)	2%	-3%	.	-1%	5%	5
CCCn1cnnc1CNC(=O)[C@H]1O[C@@H](n2cnc3c(N)ncnc32)[C@H](O)[C@@H]1O	11%	7%	.	19%	12%	13
CCCCSc1nnc2n(-c3cccc(C)c3)c(=O)c3c4c(sc3n12)CCCC4	?	16µM*	.	.	.	.
CC(C)C(=O)NC(Nc1cccc2cccnc12)C(Cl)(Cl)Cl (stereo not given)	15µM*	13µM*	-6%	-14%	-3%	7
CC(C)OCCCNC(=O)c1ccc2c(c1)NC(=O)c1ccccc1S2	-29%	-22%	-10%	-11%	?	21
Cc1ccccc1NC(=O)CN(C)S(=O)(=O)c1cccc2nsnc12	-6%	-26%	.	.	.	.
O=C(CN1CCC(C(O)(c2ccccc2)c2ccccc2)CC1)Nc1ccccc1	21µM*	16µM*	10%	?	?	-55*
COc1cc(S(=O)(=O)Nc2ccccc2C(=O)N2CCCCC2)ccc1NC(C)=O	-1%	-6%	0%	12%	0%	-12
COc1ccc(-c2nnc3c4ccccc4c(-c4ccccc4)nn23)cc1	11%	0%	.	.	.	.
O=C(NNC(=O)c1cccs1)c1ccncc1	-1%	1%	3%	-8%	-13%	3
CC(=O)N1CCC2(CC1)CN(c1ccncc1)C2	2%	-8%	.	.	.	.
CCN(Cc1ccccc1)C(c1ccc(Cl)cc1)c1nnnn1C(C)(C)C (stereo not given)	26µM*	?	6%	-3%	0%	0
CC(=O)N1CCc2cc(CNS(=O)(=O)c3ccc(F)cc3)ccc21	1%	-23%	.	.	.	.
Cc1ccc([C@H]2C[C@@H](n3cc(C4CC4)nn3)[C@H](O)CN2C(=O)C2CCCCC2)cc1	-14%	-11%	.	19%	8%	-2
COc1ccccc1NC(=O)Cn1cc(C(=O)c2ccco2)c2ccccc21	-5%	-10%	-16%	2%	-2%	-50*
CCCN(C(=O)c1cnccn1)c1c(N)n(Cc2ccccc2)c(=O)[nH]c1=O	1%	16%	1%	12%	4%	0
CCCC(C)c1nnc(NC(=O)C2CC(=O)N(CCc3ccc(F)cc3)C2)s1 (stereo not given)	?	?	0%	-10%	-18%	37
CC(=O)O[C@]1(C(C)=O)CCC2C3C=C(C)C4=CC(=O)CC[C@]4(C)C3CC[C@@]21C (stereo not given in full)	23µM*	16µM*	-8%	-8%	-2%	?
COc1ccccc1CC(=N)N1C[C@@H]2C(=O)CCC(c3ccccc3)(c3ccccc3)[C@@H]2C1	12µM*	21µM*	.	.	.	.
COc1cccc(NC(=O)C2(C)CCN2C(=O)CCc2ccc(Cl)cc2Cl)c1 (stereo not given)	?	?	.	-19%	-18%	-20
Cc1cc(C)cc(NC(=S)N(CCN(C)C)Cc2cccs2)c1	10%	-23%	0%	-5%	-5%	?
SMILES	DT40 TDP1 CPT	TDP1 cell noCPT	uPA generation	HT1080-NT tox	HT1080 IDH1KD tx	IL-1B inflam inh
COc1ccc(N(C)S(=O)(=O)c2cccc(C(=O)NC3CCCCCC3)c2)cc1	-29%	?	8%	-14%	?	-55*
COc1cccc(CN(C)C(=O)CSCC(=O)Nc2ccc(C)cc2)c1OC	?	12µM*	0%	-1%	-2%	-11
O=C1N=c2ccccc2=C1c1c(O)n(-c2cccc(F)c2)[nH]c1=O	21µM*	?	2%	0%	-1%	-3
CC(=O)c1ccc(OC(=O)/C=C/c2ccccc2)cc1	0%	-18%	25%	15%	11%	-5
COc1ccccc1N(CC(=O)N1CCN(c2ccc(F)cc2)CC1)S(=O)(=O)c1ccc(C)cc1	26µM*	18µM*	18%	1%	5%	0
COc1cccc(Cn2c(=O)c(-c3ccc(Cl)cc3)nc3cnc(N(C)C)nc32)c1	7%	18%	.	.	.	.
CCOC(=O)C1CCN(c2nc(-c3ccccc3)nc3c2oc2ccccc23)CC1	-19%	?	8%	-9%	-17%	21
CCCCCCNC(=O)c1cc(S(=O)(=O)N2CCc3ccccc32)ccc1F	?	?	-2%	1%	-2%	23
CC(=O)c1c(C)n(-c2ccc(C)cc2)c2ccc(OC(=O)COc3ccccc3)cc12	6.5µM*	7.3µM*	.	.	.	.
Cc1cc(C)c(NC(=S)NC(=O)c2ccccc2)cc1C	21µM*	8.2µM*	.	1%	?	3
CN(CC(=O)Nc1ccccc1N1CCOCC1)S(=O)(=O)c1ccc(F)cc1	18µM*	18µM*	0%	2%	3%	-1
CCN(C(=O)CSc1nc2n[nH]c(C)c2c(=N)n1-c1ccc(Cl)c(C)c1)c1cccc(C)c1	18µM*	21µM*	?	-3%	3%	?
Cc1ccc(NC(=O)c2cccc(S(=O)(=O)Nc3c(C)n(C)n(-c4ccccc4)c3=O)c2)cc1C	1%	-8%	10%	3%	6%	3
CCCCNC(=O)C1(C)CCCCN1C(=O)c1cc(OC)ccc1Br (stereo not given)	?	?	.	9%	?	-96*
Cc1oc(-c2cccc(Br)c2)nc1CN1CCC(C(=O)NCc2ccccc2)CC1	18µM*	?	.	.	.	.
CCN1/C(=C/c2sc(-c3ccccc3C)c[n+]2C)Sc2ccccc21	0.26µM*	0.21µM*	.	2.1µM*	2.1µM*	-99*
N#C/C(=C\c1cccnc1)C(=O)Nc1ccccc1	-5%	?	2%	22%	19%	4

Source: PubChem
